# Laboratory results as given in the supplement of paper PMC8728848.
# About 410 targets per protein were measured; listed, in parts, are those with the strongest signals and a random draw of the rest.
# B1: Mindin (Homo sapiens), Q9BUD6 (protein)
# chain: MENPSPAAALGKALCALLLATLGAAGQPLGGESICSARALAKYSITFTGKWSQTAFPKQYPLFRPPAQWSSLLGAAHSSDYSMWRKNQYVSNGLRDFAERGEAWALMKEIEAAGEALQSVHEVFSAPAVPSGTGQTSAELEVQRRHSLVSFVVRIVPSPDWFVGVDSLDLCDGDRWREQAALDLYPYDAGTDSGFTFSSPNFATIPQDTVTEITSSSPSHPANSFYYPRLKALPPIARVTLVRLRQSPRAFIPPAPVLPSRDNEIVDSASVPETPLDCEVSLWSSWGLCGGHCGRLGTKSRTRYVRVQPANNGSPCPELEEEAECVPDNCV
# B2: SGC, Q9M345 (protein)
# chain: QNLNFTYNGFHPPLTDISLQGLATVTPNGLLKLTNTSVQKTGHAFCTERIRFKDSQNGNVSSFSTTFVFAIHSQIPTLSGHGIAFVVAPTLGLPFALPSQYIGLFNISNNGNDTNHIFAVEFDTIQSSEFGDPNDNHVGIDLNGLRSANYSTAGYRDDHDKFQNLSLISRKRIQVWIDYDNRSHRIDVTVAPFDSDKPRKPLVSYVRDLSSILLEDMYVGFSSATGSVLSEHFLVGWSFRLNGEAPMLSLSKLPKLPRFEPRRIS
# What was measured:
# Test in all cases: glycan array binding signal (z-score within array); higher = stronger binding
# Settings in all cases: glycan notation: IUPAC condensed, linker removed
# [1] = target: Fuc(a1-2)Gal
# In short: (§1)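 Arrays were curated from the Consortium for Functional Glycomics database, 3228 in total, and kept only where the protein sequence was available. Binding is expressed as a within-array Z-score. This score was averaged across arrays of the same protein sequence at different concentrations or buffers and across linkers, and negative values can be read as non-binding.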
# [2] = target: Fuc(a1-2)Gal(b1-4)GlcNAc(b1-3)Gal(b1-4)GlcNAc
# In short: as §1
# [3] = target: Fuc(a1-2)Gal(b1-4)[Fuc(a1-3)]GlcNAc
# In short: as §1
# [4] = target: Fuc(a1-2)Gal(b1-4)[Fuc(a1-3)]GlcNAc(b1-3)Gal(b1-4)[Fuc(a1-3)]GlcNAc
# In short: as §1
# [5] = target: Fuc(a1-2)[Gal(a1-3)]Gal(b1-4)[Fuc(a1-3)]GlcNAc
# In short: as §1
# [6] = target: Fuc(a1-2)[GalNAc(a1-4)]Gal(b1-4)GlcNAc
# In short: as §1
# [7] = target: Fuc(a1-3)[Gal(b1-4)]GlcNAc(b1-4)Gal(b1-4)[Fuc(a1-3)]GlcNAc
# In short: as §1
# [8] = target: Gal(a1-3)Gal
# In short: as §1
# [9] = target: Gal(a1-3)Gal(b1-4)[Fuc(a1-3)]GlcNAc
# In short: as §1
# [10] = target: Gal(a1-4)Gal(b1-4)GlcNAc
# In short: as §1
# [11] = target: Gal(b1-3)GlcNAc(b1-3)Gal(b1-3)GlcNAc
# In short: as §1
# [12] = target: Gal(b1-3)GlcNAc(b1-3)Gal(b1-4)GlcNAc
# In short: as §1
# [13] = target: Gal(b1-3)[Fuc(a1-4)]GlcNAc(b1-3)Gal(b1-4)GlcNAc
# In short: as §1
# [14] = target: Gal(b1-4)GlcNAc(b1-3)[Gal(b1-4)GlcNAc(b1-6)]GalNAc
# In short: as §1
# [15] = target: Gal(b1-4)GlcNAc(b1-6)Gal(b1-4)GlcNAc(b1-6)GalNAc
# In short: as §1
# [16] = target: Gal(b1-4)GlcNAc(b1-6)GalNAc
# In short: as §1
# [17] = target: GalNAc(b1-3)GalNAc
# In short: as §1
# [18] = target: GlcNAc(b1-3)[GlcNAc(b1-6)]Gal(b1-4)GlcNAc
# In short: as §1
# [19] = target: Man(a1-2)Man(a1-2)Man(a1-3)Man
# In short: as §1
# [20] = target: Neu5Ac(a2-3)Gal
# In short: as §1
# [21] = target: Neu5Ac(a2-3)Gal(b1-3)[Fuc(a1-4)]GlcNAc(b1-3)Gal(b1-4)[Fuc(a1-3)]GlcNAc
# In short: as §1
# [22] = target: Neu5Ac(a2-3)Gal(b1-4)GlcNAc(b1-6)[Gal(b1-3)]GalNAc
# In short: as §1
# [23] = target: Neu5Ac(a2-3)Gal(b1-4)[Fuc(a1-3)]GlcNAc
# In short: as §1
# [24] = target: Neu5Ac(a2-8)Neu5Ac(a2-8)Neu5Ac(a2-3)Gal(b1-4)Glc
# In short: as §1
# [25] = target: Neu5Gc(a2-6)Gal(b1-4)GlcNAc
# In short: as §1
# [26] = target: Gal(b1-4)GlcNAc6P
# In short: as §1
# [27] = target: Gal6S(b1-4)GlcNAc6S
# In short: as §1
# [28] = target: Glc(b1-6)Glc
# In short: as §1
# [29] = target: GlcA3S(b1-3)Gal(b1-4)GlcNAc(b1-2)Man
# In short: as §1
# [30] = target: GlcNAc(a1-4)Gal(b1-4)GlcNAc(b1-3)Gal(b1-4)GlcNAc(b1-3)Gal(b1-4)GlcNAc
# In short: as §1
# [31] = target: GlcNAc(b1-3)Gal(b1-4)GlcNAc
# In short: as §1
# [32] = target: GlcNAc(b1-4)Gal(b1-4)GlcNAc
# In short: as §1
# [33] = target: Kdn(a2-6)Gal(b1-4)GlcNAc
# In short: as §1
# [34] = target: Neu5Ac(a2-3)Gal(b1-3)GlcNAc(b1-3)Gal(b1-4)GlcNAc
# In short: as §1
# [35] = target: Neu5Ac(a2-3)Gal(b1-4)GlcNAc
# In short: as §1
# [36] = target: Neu5Ac(a2-3)Gal(b1-4)[Fuc(a1-3)]GlcNAc(b1-6)[Gal(b1-3)]GalNAc
# In short: as §1
# [37] = target: Neu5Ac(a2-6)GalNAc
# In short: as §1
# [38] = target: Neu5Ac(a2-8)Neu5Ac
# In short: as §1
# [39] = target: Neu5Ac(a2-8)Neu5Ac(a2-8)Neu5Ac
# In short: as §1
# [40] = target: Neu5Ac(b2-6)GalNAc
# In short: as §1
# [41] = target: Neu5Gc(a2-3)Gal(b1-3)[Fuc(a1-4)]GlcNAc
# In short: as §1
# [42] = target: Neu5Gc(a2-8)Neu5Ac(a2-3)Gal(b1-4)GlcNAc
# In short: as §1
binder,measurement,setting,value
B1,glycan array binding signal (z-score),[1],-0.273
same,glycan array binding signal (z-score),[2],-0.186
same,glycan array binding signal (z-score),[3],-0.185
same,glycan array binding signal (z-score),[4],0.005
same,glycan array binding signal (z-score),[5],-0.133
same,glycan array binding signal (z-score),[6],2.81
same,glycan array binding signal (z-score),[7],-0.142
same,glycan array binding signal (z-score),[8],-0.238
same,glycan array binding signal (z-score),[9],0.093
same,glycan array binding signal (z-score),[10],-0.141
same,glycan array binding signal (z-score),[11],-0.279
same,glycan array binding signal (z-score),[12],2.01
same,glycan array binding signal (z-score),[13],1.28
same,glycan array binding signal (z-score),[14],2.02
same,glycan array binding signal (z-score),[15],-0.238
same,glycan array binding signal (z-score),[16],1.34
same,glycan array binding signal (z-score),[17],-0.245
same,glycan array binding signal (z-score),[18],-0.324
same,glycan array binding signal (z-score),[19],-0.085
same,glycan array binding signal (z-score),[20],-0.347
same,glycan array binding signal (z-score),[21],0.188
same,glycan array binding signal (z-score),[22],-0.36
same,glycan array binding signal (z-score),[23],-0.257
same,glycan array binding signal (z-score),[24],-0.295
same,glycan array binding signal (z-score),[25],-0.363
B2,glycan array binding signal (z-score),[26],-0.448
same,glycan array binding signal (z-score),[27],0.254
same,glycan array binding signal (z-score),[28],-0.344
same,glycan array binding signal (z-score),[29],-0.501
same,glycan array binding signal (z-score),[30],-0.351
same,glycan array binding signal (z-score),[31],-0.367
same,glycan array binding signal (z-score),[32],-0.349
same,glycan array binding signal (z-score),[33],-0.393
same,glycan array binding signal (z-score),[19],-0.36
same,glycan array binding signal (z-score),[34],-0.413
same,glycan array binding signal (z-score),[35],-0.311
same,glycan array binding signal (z-score),[36],8.35
same,glycan array binding signal (z-score),[37],-0.34
same,glycan array binding signal (z-score),[38],-0.356
same,glycan array binding signal (z-score),[39],-0.347
same,glycan array binding signal (z-score),[40],-0.286
same,glycan array binding signal (z-score),[41],-0.349
same,glycan array binding signal (z-score),[42],-0.365
